# Test results reported in publication PMC13083723 (Patterns, 2026).
# The whole screen tested about 5,400 compounds, of which about 190 (3.5%) showed an effect of 50% or more. This is one part of a sample in which strong results are shown more often than they occur.
# System: Vero-E6
# Assay: primary screen, phospholipidosis by LipidTOX staining; higher = more effect of the substance
# Settings: 10 µM
# Method in brief: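 Single-concentration screen at 10 μM, with DMSO 0.1 v/v % and amiodarone 10 μM as controls. Read-out is LipidTOX Red phospholipid staining, which tolerates aldehyde fixation, in Vero-E6 cells.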
row,Compound,result_ITMP [%]
1,CCCCCCCC/C=C\CCCCCCCC(=O)N[C@@H](CO)Cc1ccc(O)cc1,-1.63
2,COc1cccc(Nc2ncnn3ccc(CN4CC[C@@H](N)[C@H](O)C4)c23)c1,59
3,CN1CCN(c2nc3ccccc3nc2Cl)CC1,5.5
4,CN1c2c(nc(N)[nH]c2=O)NC[C@@H]1CNc1ccc(C(=O)N[C@@H](CCC(=O)[O-])C(=O)[O-])cc1,-7.73
5,CCCCc1nc(Cl)c(C(=O)O)n1Cc1ccc(-c2ccccc2-c2nnn[nH]2)cc1,-4.07
6,Nc1nc(=O)c2c([nH]1)NC[C@H](CNc1ccc(C(=O)N[C@@H](CCC(=O)[O-])C(=O)[O-])cc1)N2C=O,-7.53
7,C(=C\c1ccccc1)/CN1CCN(CCOC(c2ccccc2)c2ccccc2)CC1,7.08
8,CN1C2CC[C@@H]1C[C@@H](OC(=O)[C@H](CO)c1ccccc1)C2,-4.79
9,CC(=O)O[C@H]1CC[C@@]2(C)C(=CCC3C2CC[C@]2(C)C(=O)CCC32)C1 (stereo partly shown),0.97
10,CCCCc1oc2ccc(NS(C)(=O)=O)cc2c1C(=O)c1ccc(OCCCN(CCCC)CCCC)cc1,74.9
11,COCc1nc2c(=O)n(C)c(=O)n(CC(C)C)c2[nH]1,-0.95
12,Oc1ccc(OCc2ccccc2)cc1,-11.6
13,C[N+](C)(C)CCOP(=O)([O-])OP(=O)([O-])OC[C@H]1O[C@@H](n2ccc(N)nc2=O)[C@H](O)[C@@H]1O,10.2
14,CCNC(=O)c1noc(-c2cc(C(C)C)c(O)cc2O)c1-c1ccc(CN2CCOCC2)cc1,-0.23
15,O=C([O-])[C@H](O)[C@@H](O)[C@H](O)[C@H](O)CO,-4.67
16,CCCCN(CCCC)CCC(O)c1cc2c(Cl)cc(Cl)cc2c2cc(C(F)(F)F)ccc12 (stereo not shown),68.8
17,CCN1/C(=C/C(C)=O)Sc2ccc(OC)cc21,-4.89
18,Cc1cc2c(cc1CC(=O)c1sccc1S(=O)(=O)[N-]c1onc(C)c1Cl)OCO2,-1.86
19,COC(=O)/C=C/C(=O)N[C@@H]1CC[C@@]2(O)C3Cc4ccc(O)c5c4[C@@]2(CCN3CC2CC2)[C@H]1O5,-2
20,CC(=O)NCC(=O)N1[C@@H]2CC[C@H]1c1ccc(Nc3ncc(C(F)(F)F)c(NC4CCC4)n3)cc12,2.85
21,C#Cc1cnc(O)nc1O,-3.59
22,COc1cc(N2CCC(N3CCN(C)CC3)CC2)ccc1Nc1ncc(Cl)c(Nc2ccccc2P(C)(C)=O)n1,-0.55

row,Compound,result_ITMP [%]
1,O=S(=O)([O-])CCS,-2.99
2,O=C(c1ccc(-c2ccc(Cl)cc2)o1)N(Cc1ccccn1)c1ccc(N2CCNCC2)cc1,104
3,CC(CC(C(N)=O)(c1ccccc1)c1ccccc1)N(C)C (stereo not shown),-2.3
4,O=C(/C=C/c1c(C(=O)[O-])[nH]c2cc(Cl)cc(Cl)c12)Nc1ccccc1,0.43
5,NS(=O)(=O)NCCNc1nonc1/C(=N\c1ccc(F)c(Br)c1)NO,-3.83
6,COC1/C=C\OC2(C)Oc3c(C)c(O)c4c(O)c(cc([O-])c4c3C2=O)NC(=O)/C(C)=C\C=C/C(C)C(O)C(C)C(O)C(C)C(OC(C)=O)C1C (stereo not shown),-0.32
7,C[C@@]1(O)[C@H](O)[C@@H](CO)O[C@H]1n1cnc2c(O)nc(N)nc21,7.18
8,CC(=O)C1=C(O)[C@]2(C)C(=CC1=O)Oc1c(C(C)=O)c(O)c(C)c(O)c12,-3.21
9,COc1ccccc1N1CCN(CCCCNC(=O)c2ccc(-c3ccc(C(C)=O)cc3)cc2)CC1,6.35
10,CCOc1nc2cccc(C(=O)O)c2n1Cc1ccc(-c2ccccc2-c2nc(=O)o[nH]2)cc1,-0.57
11,CCCCc1oc2ccccc2c1C(=O)c1cc(I)c(OCCN(CC)CC)c(I)c1,55.1
12,CC/C(=C(\c1ccc(OCCN(C)C)cc1)c1cccc(O)c1)c1ccccc1,77.7
13,COc1cc2c(Nc3ccc(Cl)c(Cl)c3F)ncnc2cc1OC[C@@H]1C[C@@H]2CN(C)C[C@@H]2C1,55.5
14,COc1ccc(CCN)cc1OC,-4.61
15,CC(NCCC(c1ccccc1)c1ccccc1)c1ccccc1 (stereo not shown),43.7
16,Cc1ccc(C(=O)N(CCCN)[C@@H](c2oc3cc(Cl)ccc3c(=O)c2Cc2ccccc2)C(C)C)cc1,92.7
17,CN(C(=O)Cc1ccc(Cl)c(Cl)c1)[C@H](CN1CCCC1)c1ccccc1,53.5
18,CO[C@H]1O[C@@H]2O[C@@]3(C)CC[C@H]4[C@H](C)CC[C@@H]([C@H]1C)[C@@]24OO3,-0.98
19,CCCCOc1ccc(C(=O)CCN2CCCCC2)cc1,4.72
20,CCCCOc1ccc(C(=O)Nc2ccc(F)cc2F)cc1,-8.12
21,C[C@]12CCC(=O)C=C1C=CC1C2CC[C@@]2(C)C1CC[C@@]2(O)CCC(=O)[O-] (stereo partly shown),-3.36
22,O=C(NO)c1ccc(O)c(O)c1,-2.75

row,Compound,result_ITMP [%]
1,CC(C)NC[C@@H](O)COc1cccc2ccccc12 [R4A_0000150_002 / SPE_K13994703],20.2
2,CN1CCC2=C(C1)c1ccccc1Cc1ccccc12,52.7
3,CCC(=O)O[C@@H](OP(=O)(CCCCc1ccccc1)CC(=O)N1C[C@H](C2CCCCC2)C[C@H]1C(=O)[O-])C(C)C (stereo partly shown),-3.03
4,C[C@H](CCC(=O)O)[C@H]1CC[C@H]2[C@@H]3C[C@H](O)[C@@H]4C[C@H](O)CC[C@]4(C)[C@H]3CC[C@]12C,1.59
5,N[C@@H](Cc1ccc(I)cc1)C(=O)O,-0.07
6,Nc1c(S(=O)(=O)[O-])cc(Nc2cccc3ccccc23)c2c1C(=O)c1ccccc1C2=O,-11.1
7,Cc1cc(S(=O)(=O)[O-])c2c(C)ccc(C(C)C)cc1-2,-3.22
8,COCC(=O)O[C@]1(CCN(C)CCCc2nc3ccccc3[nH]2)CCc2cc(F)ccc2[C@@H]1C(C)C,88.2
9,CCn1c2ccccc2c2cc(CNCc3ccccc3OC)ccc21,56.5
10,Cc1onc(-c2ccccc2)c1C(=O)NC1C(=O)N2[C@@H]1SC(C)(C)[C@@H]2C(=O)[O-] (stereo partly shown),-4.06
11,COc1cc2ncnc(Nc3ccc(F)c(Cl)c3)c2cc1OCCCN1CCOCC1,-1.05
12,CCOC(=O)C1CSC(Cc2ccc(OCc3ccc([N+](=O)[O-])cc3)cc2)N1 (stereo not shown),-2.45
13,COC(=O)C(c1ccccc1)C1CCCCN1 (stereo not shown),10.3
14,Cc1ccc(C)c(Oc2ccncc2C(=O)N2CCN(C3CC3)c3ccccc32)c1,-4.61
15,Cc1cc(/C=C2\SC(=O)N(c3ccccc3)C2=O)c(C)n1-c1cccnc1,-6.01
16,CCN(CC)CC1CCN(c2ncc3ncnc(Nc4ccc(F)c(Cl)c4)c3n2)CC1,97
17,N[C@@]1(C(=O)O)CC[C@H](C(=O)O)C1.N[C@]1(C(=O)O)CC[C@@H](C(=O)O)C1,-0.35
18,C[C@H](CCC(=O)O)[C@H]1CC[C@H]2[C@@H]3CC[C@@H]4C[C@H](O)CC[C@]4(C)[C@H]3CC[C@]12C,-0.58
19,Cc1cccc(C)c1NC(=O)CN1CCN(CCCC(c2ccc(F)cc2)c2ccc(F)cc2)CC1,52.6
20,C[C@@H]1CC[C@@]2(NC1)O[C@H]1C[C@H]3[C@@H]4CC=C5C[C@@H](O[C@@H]6O[C@H](CO)[C@@H](O[C@@H]7O[C@@H](C)[C@H](O)[C@@H](O)[C@H]7O)[C@H](O)[C@H]6O[C@@H]6O[C@@H](C)[C@H](O)[C@@H](O)[C@H]6O)CC[C@]5(C)[C@H]4CC[C@]3(C)[C@H]1[C@@H]2C,-0.25
21,CCN(CC)CCOc1ccccc1C(=O)CCc1ccccc1,30.6
22,O=C(c1ccc(OCCN2CCCCC2)cc1)c1c(-c2ccc(O)cc2)sc2cc(O)ccc12,74.6

row,Compound,result_ITMP [%]
1,CNC(=O)c1ccccc1Nc1cc(Nc2ccc(N3CCOCC3)cc2OC)ncc1C(F)(F)F,10.6
2,CC(=O)C(=O)[O-],-8.52
3,CC(C)c1cc(C(=O)N2Cc3ccc(CN4CCN(C)CC4)cc3C2)c(O)cc1O,8.21
4,C[C@@H]1CCO[C@H]2Cn3cc(C(=O)NCc4ccc(F)cc4F)c(=O)c(O)c3C(=O)N12,-4.23
5,Nc1c(CC(=O)[O-])cccc1C(=O)c1ccccc1,-2.23
6,CCc1cccc(CC)c1NC(=O)c1nn(C)c2c1CCc1cnc(Nc3ccc(C(=O)NC4CCN(C)CC4)cc3OC(F)(F)F)nc1-2,7.96
7,CC(=O)Nc1ccc(NC(=S)NC(=O)c2ccc(C(C)(C)C)cc2)cc1,2.55
8,CCOC(=O)[C@H](C)C[C@@H](Cc1ccc(-c2ccccc2)cc1)NC(=O)CCC(=O)[O-],0.47
9,COc1cc2ncnc(Nc3ccc(Cl)cc3F)c2cc1OC,-0.91
10,CC(C)Cc1ccc(C(C)C(=O)O)cc1 (stereo not shown) [R4A_0001344_001 / SPE_K14965640],1.58
11,CCCn1c(=O)c2nc(C3CCCC3)[nH]c2n(CCC)c1=O,9.14
12,CN1CCN(c2ccc(Nc3ncc4cc(C#N)c(=O)n(C5CCCC5)c4n3)cc2)CC1,-0.88
13,c1ccc(CNCc2ccc(CN3CCCNCCNCCCNCC3)cc2)nc1,-2
14,COc1cc2c(NC3CCN(C4CCCCC4)CC3)nc(N3CCCN(C(C)C)CC3)nc2cc1OCCCN1CCCCC1,-1.55
15,CN1C/C=C/CCOc2cccc(c2)-c2ccnc(n2)Nc2cccc(c2)C1,-2.04
16,COc1ccc2c(c1)c(C1=C(c3c[nH]c4ccccc34)C(=O)NC1=O)cn2CCCN(C)C,120
17,NC(=O)OC[C@@H]1[C@H](NC(=O)/C(=N\OCC(=O)[O-])c2csc(N)n2)C(=O)N1S(=O)(=O)[O-],0.72
18,C[C@]12C=CC(=O)C=C1CCC1C2[C@@H](O)C[C@@]2(C)C1CC[C@]2(O)C(=O)COC(=O)CCC(=O)O (stereo partly shown),-5.57
19,NCCC(Oc1ccc(C(F)(F)F)cc1)c1ccccc1 (stereo not shown),62.2
